Bioassay records (PubChem)
In the library only some 7.9% were active in any assay of this set; here they are far more common.
SW480 rerep: A quantitative high throughput screen for small molecules that induce DNA re-replication in SW480 colon adenocarcinoma cells | Potency, µM (titrated, usually from 46.1 µM), for the others: at the top dose re-replication activation, hits mostly activators | AID 624297, 2012 | SW480 DNA re-replication, Hoechst DNA content imaging, 48 h | 340,000 compounds, 1.8% hits; also: % of control where 0% means no effect; nearly all actives have a fitted effect of over 55% in size
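SW480 cells exposed to compounds for 48 hr at 37 C, 5% CO2, then Hoechst-stained 40 min. Nuclear DNA content imaged by fluorescence scanning (405 nm excitation, 500-530 nm emission); re-replication scored as increased high-intensity nuclei.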
HT1080NT lethal: qHTS for induction of synthetic lethality in tumor cells producing 2HG: qHTS for the HT-1080-NT fibrosarcoma cell line; HT-1080-NT fibrosarcoma viability, CellTiter-Glo ATP luminescence, 48 h; Potency, µM (titrated, usually from 46.1 µM), inactives show top-dose activity, negative = less viability, hits mostly cytotoxic; 360,000 compounds, 1.6% hits; AID 686970, 2013;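 also: NT is the 2HG producing partner of a matched IDH1 knockdown line; 0% = DMSO-treated cells and -100% = media-only wells without cells; nearly all actives have a fitted effect of over 55% in size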
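Viability by CellTiter-Glo luminescence after 48 h compound exposure at 37C of HT-1080-NT cells (750/well, RPMI, 5% FBS). % activity scaled between DMSO wells and medium-only wells, then curve-fitted and categorized by curve class.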
HT1080 IDH1KD tx: qHTS for induction of synthetic lethality in tumor cells producing 2HG: qHTS for the HT-1080-IDH1KD cell line | HT-1080 IDH1 knockdown viability, ATP luminescence, 48 h | Potency, µM (top dose mostly 46.1 µM), without a hit: top-dose activity, negative = toxicity, usual class: cytotoxic | 360,000 compounds, 2% hits | AID 686971, 2013;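 also: 0% = DMSO wells and -100% = cell-free medium wells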
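Knockdown cells (IDH1KD HT-1080) received compounds 2 h after plating at 750 cells/well and were kept 48 h at 37 °C in 5% FBS RPMI. A CellTiter-Glo luminescence read gave % activity for curve fitting.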
MCF10A rereplic: A quantitative high throughput screen for small molecules that induce DNA re-replication in MCF 10a normal breast cells; MCF 10A DNA re-replication, Hoechst nuclear intensity, 48 h; Potency, µM (highest dose often 46.1 µM), for inactives: top-dose activity, positive = re-replication, most hits filed as activators; 350,000 compounds, 2.9% hits; AID 624296, 2012; also: % of control where 0% means no effect; nearly all actives have a fitted effect of over 50% in size
KB-3-1 tox: qHTS assay for MDR1-selective chemotherapeutics: Primary screen using the parental adenocarcinoma cell KB-3-1; KB-3-1 viability, CellTiter-Glo ATP luminescence, 72 h; 400,000 compounds, 1.4% hits; Potency, µM (titrated, usually from 46.1 µM), usual class: cytotoxic; also: % is scaled to controls: 0 for no effect and ±100 for the full control effect; nearly all actives have a fitted effect of over 60% in size
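Cytotoxicity measured as CellTiter-Glo luminescence after 72 h at 37 C. Compound titrations were pinned onto drug-naive KB-3-1 parental adenocarcinoma cells grown in DMEM with 10% FBS, and normalized data fitted to concentration-response curves.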
KB-V1 MDR tox: qHTS assay for MDR1-selective chemotherapeutics: Primary screen using the drug-selected MDR subline cells KB-V1. KB-V1 MDR cells viability, CellTiter-Glo, 72 h. Potency, µM (series often up to 46.1 µM), usual class: cytotoxic. 400,000 compounds, 3.4% hits; also: % is scaled to controls: 0 for no effect and ±100 for the full control effect; nearly all actives have a fitted effect of over 60% in size
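Potencies derive from concentration-effect curves fitted to normalized luminescence (CellTiter-Glo) of KB-V1 cells treated for 72 h at 37 degrees C in phenol-red-free DMEM containing 10% FBS.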
* marks the source's active call; other numbers are inactive results; i = inactive; u = inconclusive; x = not tested or not shown; [ ] = another dose, or the depositor's remark. Calls follow the shape of the dose curve; as a rule, active = well fitted curve in the direction sought with a large enough effect; inconclusive = small, poorly fitted or top-dose-only effect, or another doubt; inactive = no such curve, though single readings can be large; an effect the other way counts as inactive or inconclusive. Potency is read from the fitted curve at half-maximal effect.

SMILES	SW480 rerep	HT1080NT lethal	HT1080 IDH1KD tx	MCF10A rereplic	KB-3-1 tox	KB-V1 MDR tox
CC1(C(=O)NC2CCCCC2)CCC(=O)N1CCOc1ccccc1 (centres undefined)	x	22.8%	3.8%	x	i	i
Cc1cc(C)cc(OCCNC(=O)c2cc(S(=O)(=O)N3CCOCC3)ccc2F)c1	u	u	u	19.9%	23.1µM*	u
Oc1ccc(C[C@H]2CNC(=S)N2C[C@H]2CCCN2C[C@H](Cc2ccccc2)N2C[C@H](Cc3ccc(O)cc3)N(CC3CCCCCC3)C2=S)cc1	x	29.1µM*	18.4µM*	x	u	i
COP(=O)(OC)c1nc(-c2ccc(C)cc2)oc1N1CCCCC1	0.9%	-0.3%	-2.8%	4.0%	i	i
Cc1cc(C)cc(NC(=O)N2CCC(C(=O)c3ccc(F)cc3)CC2)c1	-3.0%	-15.9%	2.0%	8.7%	i	u
CN=C(N)NC(=O)Nc1c(C)cccc1C	16.4µM*	-0.1%	16.4%	0.2%	i	i
CCCCn1c(-c2nonc2NC(=O)c2ccccc2Cl)nc2ccccc21	7.4%	-15.2%	-4.5%	16.2%	3.26µM*	u
CCc1ccc(NS(=O)(=O)c2cc(Br)cc3c2N(C(C)=O)CC3)cc1	x	x	x	x	i	i
Cc1ccc(NC(=O)CN2C(=O)NC3(CCCCC3C)C2=O)cc1S(=O)(=O)N1CCOCC1 (centres undefined)	x	-0.2%	-2.2%	x	i	i
CC(C)C[C@@H](CN1CCC[C@@H]1CN1C(=S)NC[C@@H]1Cc1ccccc1)N1C[C@H](Cc2ccc(O)cc2)N(CC2CCCCCC2)C1=S	x	u	18.4µM*	x	u	u
CCN1C(=O)CC(C(=O)Nc2ccc(F)cc2)SC1=Nc1cccc(OC)c1 (centres undefined)	3.5%	-7.0%	-8.3%	20.9%	u	18.4µM*
O=C(CSc1nnc(SCc2cccc3ccccc23)s1)N/N=C/c1c[nH]c2ccccc12	-69.7%	-18.6%	u	17.3%	i	i
CC1CCN(CCCCOc2ccc(Br)cc2)CC1	2.3%	-6.7%	-12.1%	u	i	i
O=C(NCCc1ccccc1)C1(c2ccccc2)CCCC1	-5.7%	-8.2%	0.9%	21.7%	i	i
CC(=O)Nc1ccc(NC(=O)CCN2C(=O)c3ccccc3C2=O)cc1	-37.8%	1.6%	0.0%	0.581µM*	i	i
COc1ccc(SN=C2C(C)=CC(=O)C=C2C)cc1	u	-2.5%	1.0%	25.9µM*	i	i
CC(C(=O)Nc1ccc2c(c1)OCCO2)n1nnc(-c2ccccc2)n1 (centres undefined)	-11.8%	15.3%	10.7%	u	i	i
CC(C)CCn1c(-c2nonc2N)nc2ccccc21	u	u	u	16.4µM*	i	i
CN(C(=O)COC(=O)C1CCN(S(=O)(=O)c2c(Cl)cccc2Cl)CC1)c1ccccc1	12.2%	-2.6%	-0.9%	2.3%	i	i
CCOc1ccccc1NC1=CC(=O)CC(c2ccccc2)C1 (centres undefined)	u	u	13µM*	u	i	u
CCC(=O)N1CCc2cc(S(=O)(=O)NC(CC(C)C)C(=O)N3CCc4ccccc43)ccc21 (centres undefined)	u	-15.9%	1.7%	6.5%	i	13µM*
CC(C)(C)OC(=O)N1CCC(c2c(C(=O)NCc3ccco3)cnn2-c2ccc(F)cc2F)CC1	x	x	x	x	i	i
CC(C)OC(=O)N(C)c1ccc(C(O)(C(F)(F)F)C(F)(F)F)cc1	3.6%	u	-24.9%	-5.3%	u	i
Cc1ccc(S(=O)(=O)NCCC(=O)N2CCN(Cc3ccccc3)CC2)cc1	9.6%	-3.1%	10.6%	-4.3%	i	u
COC(=O)c1ccccc1NC(=O)C1CCCO1 (centres undefined)	-3.0%	13.7%	16.5%	1.1%	i	i
SMILES	SW480 rerep	HT1080NT lethal	HT1080 IDH1KD tx	MCF10A rereplic	KB-3-1 tox	KB-V1 MDR tox
CCN1CCCc2cc(CN(CCN3CCOCC3)C(=O)Nc3ccc(C)c(C)c3)ccc21	3.9%	-3.5%	-17.7%	u	i	20.6µM*
CCOc1ccccc1NC(=O)CC1C(=O)NCCN1C(=O)c1ccc(F)cc1 (centres undefined)	x	x	x	x	i	i
Cc1nnc(SC2CC(=O)N(c3ccccc3)C2=O)s1 (centres undefined)	u	17.1%	22.4%	u	i	u
CCCC1=NN2C(=N)/C(=C\c3cc(C)n(Cc4ccccc4)c3C)C(=O)N=C2S1	-3.6%	-1.9%	5.6%	23.1µM*	i	i
CN(C)CCCn1c(-c2ccccc2)nc(=S)c2c1CCCC2	3.26µM*	-5.0%	13.2%	-181.0%[0.0737 µM]	i	i
CN1C2CCC1/C(=C\c1ccccc1)C(=O)/C2=C\c1ccccc1	u	u	u	u	7.31µM*	i
COc1ccc([N+](=O)[O-])cc1NS(=O)(=O)c1ccccc1	-11.4%	5.8%	10.5%	-57.3%	i	u
COc1ccc(/C(O)=C2/C(=O)C(=O)N(c3ncccn3)C2c2ccc(OC)c(OC)c2)cc1 (centres undefined)	-1.9%	12.3%	13.5%	-5.4%	i	i
CC(C)c1ccc(NC(=S)NCCc2c[nH]c3ccccc23)cc1	38.4%	-25.6%	u	14.6µM*	u	u
Cc1[nH]n(-c2ccccc2)c(=O)c1N=Nc1ccccc1O	u	14.6µM*	9.2µM*	6.6%	9.2µM*	i
O=C1c2ccccc2C(Nc2ccc3c(c2)OCCO3)N1c1ccc(Cl)cn1 (centres undefined)	-1.6%	-5.0%	-3.6%	0.3%	i	u
COc1ccc(S(=O)(=O)N2CCCCCC2)cc1C(=O)NCc1cccs1	0.3%	-10.3%	0.1%	2.9%	i	8.2µM*
O=S(=O)(c1ccccc1)N1CCC(O)(CSc2ccc(F)cc2)CC1	-2.2%	-10.3%	18.4µM*	u	u	u
CC1CCN(CC(O)COc2ccc(F)cc2)CC1 (centres undefined)	-1.2%	19.8%	-0.1%	-0.5%	i	i
CCn1ncc(C2=NOC(C(=O)Nc3c(C)n(C)n(-c4ccccc4)c3=O)C2)c1C (centres undefined)	-9.6%	-1.4%	-0.4%	-0.1%	i	i
